The target in assay [1] is Protein phosphatase methylesterase 1 (Homo sapiens) (UniProt Q9Y570). In words: human PME-1 methylesterase inhibition confirmation – biochemical, fluorescence polarization, FP-Rh probe, triplicate (AID 2171).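 Note: 0% = enzyme with DMSO and 100% = wells lacking PME-1.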 Conditions: recombinant PME-1, FP-Rh probe fluorescence polarization; at 5.9 µM; stronger effect = higher value.
Assay [2] concerns the target Nuclear receptor coactivator 3 (Homo sapiens) (UniProt Q9Y6Q9). The experiment in a line: NCOA3 GAL4-fusion reporter inhibition – cell-based, luminescence, quadruplicate, confirmation (AID 588792;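 active = mean inhibition over 43.08%, the solvent-only control mean plus 3 SD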;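 note: 0% = DMSO treated cells and 100% = gossypol at 36 µM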). The settings on record: HEK293 GAL4-SRC3 luciferase reporter, at 3.6 µM, stronger effect = higher value.
In assay [3] the test system is transactivating tegument protein VP16 (Human herpesvirus 1), Gal4-VP16 luciferase reporter. The experiment in a line: repression of VP16-driven luciferase reporter – cell-based, luminescence, high throughput, counter-screen for SRC3 inhibitor project (AID 588794; in the data active = inhibition above about 30%). Conditions: mammalian cells, at 3.6 µM, stronger effect = higher value.
The target of assay [4] is Nuclear receptor coactivator 1 (Homo sapiens) (UniProt Q15788). The experiment in a line: NCOA1 GAL4-fusion reporter inhibition – cell-based, luminescence, quadruplicate, confirmation (AID 588820;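 active = mean inhibition above 46.68%, the untreated control wells mean plus 3 SD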;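 note: 0% = DMSO wells and 100% = gossypol 36 µM treated wells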). The settings on record: HEK293 GAL4-SRC1 luciferase reporter, at 3.6 µM, stronger effect = higher value. A general note: In a reporter assay the amount or activity of a reporter protein is the signal.

Assay [5] in a line: repression of VP16-driven luciferase reporter – cell-based, luminescence, high throughput, counter-screen for SRC1 inhibitor project (AID 588824; in the data active = inhibition above about 25%). The settings on record: cell-based VP16 transactivation luciferase luminescence; at 3.6 µM; stronger effect = higher value.
Assay [6] can be described thus: StAR promoter reporter inhibitors, counter-screen for LRH-1 inverse agonist project, cell-based, luminescence, high throughput (AID 651611; in the data active = inhibition above about 28%). The settings on record: StAR promoter luciferase reporter counterscreen, at 3.6 µM, stronger effect = higher value. (In general: The purpose of a counterscreen is to sort out artefacts and off-target activity.)
The target of assay [7] is Nuclear receptor subfamily 5 group A member 2 (Homo sapiens) (UniProt O00482). In words: NR5A2 activity suppression in reporter cells – cell-based, luminescence, confirmation (AID 651613; in the data active = inhibition above about 42%;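 note: HEK293T cells co-transfected with LRH-1 and StAR promoter luciferase reporter; 0% = vehicle wells and 100% = parental cells lacking receptor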). Conditions: cell-based LRH-1 luciferase reporter, inverse agonism; at 3.6 µM; stronger effect = higher value.
Sequence of Nuclear receptor subfamily 5 group A member 2 (Homo sapiens) (O00482 whole entry, looked up): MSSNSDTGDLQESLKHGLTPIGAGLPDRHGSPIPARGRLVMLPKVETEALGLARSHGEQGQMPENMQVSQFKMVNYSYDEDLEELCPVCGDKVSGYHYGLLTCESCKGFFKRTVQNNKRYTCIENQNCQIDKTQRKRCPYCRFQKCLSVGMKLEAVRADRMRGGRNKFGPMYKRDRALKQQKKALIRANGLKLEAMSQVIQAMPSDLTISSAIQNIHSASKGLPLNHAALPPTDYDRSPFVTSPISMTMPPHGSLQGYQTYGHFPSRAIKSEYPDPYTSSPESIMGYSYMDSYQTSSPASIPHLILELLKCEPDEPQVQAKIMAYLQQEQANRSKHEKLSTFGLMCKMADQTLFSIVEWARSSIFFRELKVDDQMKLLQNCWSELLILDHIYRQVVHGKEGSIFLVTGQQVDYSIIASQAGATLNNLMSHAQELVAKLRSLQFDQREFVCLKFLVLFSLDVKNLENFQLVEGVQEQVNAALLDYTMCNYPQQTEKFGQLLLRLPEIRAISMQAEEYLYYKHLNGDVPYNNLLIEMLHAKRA
Assay [8] deals with Steroidogenic factor 1 (Homo sapiens) (UniProt Q13285). The experiment in a line: inverse agonism at SF1 nuclear receptor – cell-based, luminescence, high throughput, counter-screen for LRH-1 inverse agonist project (AID 651614; in the data active = inhibition above about 44%;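 note: cells cotransfected with StAR promoter reporter and SF1 expression vector; 0% = vehicle on cells with receptor and 100% = vehicle on cells lacking receptor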). Conditions: cell-based SF1 luciferase reporter, at 3.6 µM, stronger effect = higher value.
Sequence of Steroidogenic factor 1 (Homo sapiens) (Q13285 whole entry, looked up, the tested form may be a part): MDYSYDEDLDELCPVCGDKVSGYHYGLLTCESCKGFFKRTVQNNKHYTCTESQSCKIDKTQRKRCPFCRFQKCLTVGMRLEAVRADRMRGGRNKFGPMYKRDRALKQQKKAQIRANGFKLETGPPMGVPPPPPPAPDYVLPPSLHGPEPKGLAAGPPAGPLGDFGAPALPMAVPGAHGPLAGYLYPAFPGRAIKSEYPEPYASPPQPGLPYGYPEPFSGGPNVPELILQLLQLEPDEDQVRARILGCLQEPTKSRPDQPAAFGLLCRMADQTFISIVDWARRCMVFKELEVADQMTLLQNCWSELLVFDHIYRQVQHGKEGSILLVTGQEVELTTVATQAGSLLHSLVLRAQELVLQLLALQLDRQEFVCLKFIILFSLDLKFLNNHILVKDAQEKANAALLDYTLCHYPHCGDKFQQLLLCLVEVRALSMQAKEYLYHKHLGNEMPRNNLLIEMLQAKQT
Assay [9] can be described thus: compounds suppressing VP16-driven luciferase signal – cell-based, luminescence, high throughput, counter-screen for LRH-1 inverse agonist project (AID 651615; in the data active = inhibition above about 33%). The settings on record: Gal4-VP16 luciferase reporter cells, at 3.6 µM, stronger effect = higher value.
In assay [10] the target is Oxysterols receptor LXR-beta (Homo sapiens) (UniProt P55055). The experiment in a line: nonspecific reporter activation via LXR – cell-based, luminescence, HEK293, H. contortus campaign, counter-screen for hcDAF-12 agonist project, confirmation (AID 743027;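 active = mean percent activation of the reporter above a cutoff set as the average over tested compounds plus their standard deviation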). Conditions: HEK293 Gal4-LXR tk-luc reporter, 24 h, at 6.8 µM, stronger effect = higher value, normalized: DMSO 0%, positive control 100%.
Sequence of Oxysterols receptor LXR-beta (Homo sapiens) (P55055 whole entry, looked up, the tested form may be a part): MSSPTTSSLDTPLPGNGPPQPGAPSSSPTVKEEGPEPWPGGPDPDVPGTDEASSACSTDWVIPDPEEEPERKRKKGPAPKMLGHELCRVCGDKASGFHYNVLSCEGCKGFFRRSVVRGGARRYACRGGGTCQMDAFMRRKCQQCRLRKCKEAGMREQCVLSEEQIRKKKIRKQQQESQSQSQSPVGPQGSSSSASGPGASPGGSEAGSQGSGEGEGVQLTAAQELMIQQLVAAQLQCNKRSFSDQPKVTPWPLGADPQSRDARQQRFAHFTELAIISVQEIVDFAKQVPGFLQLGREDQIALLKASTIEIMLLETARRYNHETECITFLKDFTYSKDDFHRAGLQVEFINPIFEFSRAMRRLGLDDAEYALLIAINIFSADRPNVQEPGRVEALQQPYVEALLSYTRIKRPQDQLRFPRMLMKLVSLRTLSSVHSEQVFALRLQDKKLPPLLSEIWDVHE

The subject of assay [11] is Nuclear hormone receptor DAF-12 (Haemonchus contortus). In words: hcDAF-12 luciferase reporter activation, retest – cell-based, luminescence, HEK293, lit1-tk-luc, triplicate, confirmation (AID 743032;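 active = mean activation across triplicate tests above the threshold derived from the earlier primary screen, cut at about 5.5% in these data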;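 note: 0% = DMSO only wells and 100% = 3 µM Δ7-dafachronic acid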). The settings on record: HEK293 hcDAF-12 lit1-tk-luc reporter, at 6.8 µM, stronger effect = higher value, % of Δ7-dafachronic acid response.
Assay [12] deals with DAF-12 nuclear receptor (Heterodera glycines), GAL4-LBD fusion. In words: hgDAF-12 GAL4 fusion reporter activation, retest – cell-based, luminescence, HEK293, GAL4-LBD fusion, confirmation (AID 743050;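 active = mean activation over triplicate wells above the hit cutoff derived from the earlier primary screen, cut at about 11% in these data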;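 note: 0% = DMSO low control and 100% = 2 mM sodium butyrate high control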). Conditions: HEK293 GAL4-hgDAF12 luciferase reporter, agonist mode; at 6.8 µM; stronger effect = higher value; percent of butyrate response.
The target of assay [13] is Oxysterols receptor LXR-beta (Homo sapiens) (UniProt P55055). In words: nonspecific reporter activation via LXR – cell-based, luminescence, HEK293, H. glycines campaign, counter-screen for hgDAF-12 agonist project, confirmation (AID 743051;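 active = mean activation of the triplicate above a set limit carried over from the primary screen, none filed active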). Conditions: HEK293 Gal4-LXR luciferase reporter, 24 h; at 6.8 µM; stronger effect = higher value.
The test system of assay [14] is transactivating tegument protein VP16 (Human herpesvirus 1). In words: compounds suppressing VP16-driven luciferase signal – cell-based, luminescence, single concentration, counter-screen for SRC2 inhibitor project (AID 652007; in the data active = inhibition above about 36%). The settings on record: cell-based VP16 transactivation luciferase reporter, at 8.9 µM, stronger effect = higher value.
Assay [15] concerns the target Nuclear receptor coactivator 2 (Homo sapiens) (UniProt Q15596). The experiment in a line: inhibition of GAL4-SRC2 driven luciferase expression – cell-based, luminescence, HEK293, triplicate, confirmation (AID 652008;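 active = mean inhibition above 46.5%, the solvent-only control mean plus 3 SD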;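 note: 0% = DMSO-treated cells and 100% = Gossypol at 36 µM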). The settings on record: HEK293 GAL4-SRC2 luciferase reporter, at 8.9 µM, stronger effect = higher value.
Assay [16] deals with Glutathione S-transferase omega-1 (Homo sapiens) (UniProt P78417). In words: recombinant GSTO1 blockers, retest – biochemical, fluorescence polarization, triplicate, counter-screen for RBBP9 inhibitor project, confirmation (AID 2176;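 active = inhibition above the primary screen's cutoff, its mean inhibition plus 3 SD, cut at about 35% in these data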;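 note: loss of polarization as inhibitors block binding of rhodamine sulfonate ester activity probe; 0% = GSTO1 with DMSO and 100% = wells lacking GSTO1 enzyme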). Conditions: recombinant GSTO1, probe fluorescence polarization; at 5.96 µM; stronger effect = higher value.
Sequence of Glutathione S-transferase omega-1 (Homo sapiens) (P78417 whole entry, looked up): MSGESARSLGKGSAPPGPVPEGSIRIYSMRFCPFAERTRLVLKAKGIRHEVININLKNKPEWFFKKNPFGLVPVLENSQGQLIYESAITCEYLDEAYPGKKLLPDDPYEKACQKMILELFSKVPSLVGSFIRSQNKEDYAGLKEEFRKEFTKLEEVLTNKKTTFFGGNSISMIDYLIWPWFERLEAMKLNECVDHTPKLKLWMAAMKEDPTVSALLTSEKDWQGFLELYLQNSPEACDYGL

Unmarked numbers belong to inactive results. Some of the results follow. The source made the active and inactive calls.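 Rule for the calls, unless noted: active = inhibition above the hit cutoff set in the earlier primary screen (cut at about 27% in these data); inactive = the rest.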

Sequence of Protein phosphatase methylesterase 1 (Homo sapiens) (Q9Y570 whole entry, looked up, the tested form may be a part): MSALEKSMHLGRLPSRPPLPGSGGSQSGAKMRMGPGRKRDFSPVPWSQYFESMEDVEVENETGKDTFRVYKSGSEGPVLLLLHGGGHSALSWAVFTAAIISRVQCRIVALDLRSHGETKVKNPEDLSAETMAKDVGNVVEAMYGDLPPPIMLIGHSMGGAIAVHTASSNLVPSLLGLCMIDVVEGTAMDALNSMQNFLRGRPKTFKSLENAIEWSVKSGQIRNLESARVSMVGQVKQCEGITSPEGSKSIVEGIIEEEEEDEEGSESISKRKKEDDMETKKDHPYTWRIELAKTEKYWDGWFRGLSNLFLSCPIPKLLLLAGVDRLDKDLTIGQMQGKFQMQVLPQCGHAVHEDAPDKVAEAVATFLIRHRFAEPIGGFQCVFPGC
Sequence of Nuclear receptor coactivator 3 (Homo sapiens) (Q9Y6Q9 whole entry, looked up, the tested form may be a part): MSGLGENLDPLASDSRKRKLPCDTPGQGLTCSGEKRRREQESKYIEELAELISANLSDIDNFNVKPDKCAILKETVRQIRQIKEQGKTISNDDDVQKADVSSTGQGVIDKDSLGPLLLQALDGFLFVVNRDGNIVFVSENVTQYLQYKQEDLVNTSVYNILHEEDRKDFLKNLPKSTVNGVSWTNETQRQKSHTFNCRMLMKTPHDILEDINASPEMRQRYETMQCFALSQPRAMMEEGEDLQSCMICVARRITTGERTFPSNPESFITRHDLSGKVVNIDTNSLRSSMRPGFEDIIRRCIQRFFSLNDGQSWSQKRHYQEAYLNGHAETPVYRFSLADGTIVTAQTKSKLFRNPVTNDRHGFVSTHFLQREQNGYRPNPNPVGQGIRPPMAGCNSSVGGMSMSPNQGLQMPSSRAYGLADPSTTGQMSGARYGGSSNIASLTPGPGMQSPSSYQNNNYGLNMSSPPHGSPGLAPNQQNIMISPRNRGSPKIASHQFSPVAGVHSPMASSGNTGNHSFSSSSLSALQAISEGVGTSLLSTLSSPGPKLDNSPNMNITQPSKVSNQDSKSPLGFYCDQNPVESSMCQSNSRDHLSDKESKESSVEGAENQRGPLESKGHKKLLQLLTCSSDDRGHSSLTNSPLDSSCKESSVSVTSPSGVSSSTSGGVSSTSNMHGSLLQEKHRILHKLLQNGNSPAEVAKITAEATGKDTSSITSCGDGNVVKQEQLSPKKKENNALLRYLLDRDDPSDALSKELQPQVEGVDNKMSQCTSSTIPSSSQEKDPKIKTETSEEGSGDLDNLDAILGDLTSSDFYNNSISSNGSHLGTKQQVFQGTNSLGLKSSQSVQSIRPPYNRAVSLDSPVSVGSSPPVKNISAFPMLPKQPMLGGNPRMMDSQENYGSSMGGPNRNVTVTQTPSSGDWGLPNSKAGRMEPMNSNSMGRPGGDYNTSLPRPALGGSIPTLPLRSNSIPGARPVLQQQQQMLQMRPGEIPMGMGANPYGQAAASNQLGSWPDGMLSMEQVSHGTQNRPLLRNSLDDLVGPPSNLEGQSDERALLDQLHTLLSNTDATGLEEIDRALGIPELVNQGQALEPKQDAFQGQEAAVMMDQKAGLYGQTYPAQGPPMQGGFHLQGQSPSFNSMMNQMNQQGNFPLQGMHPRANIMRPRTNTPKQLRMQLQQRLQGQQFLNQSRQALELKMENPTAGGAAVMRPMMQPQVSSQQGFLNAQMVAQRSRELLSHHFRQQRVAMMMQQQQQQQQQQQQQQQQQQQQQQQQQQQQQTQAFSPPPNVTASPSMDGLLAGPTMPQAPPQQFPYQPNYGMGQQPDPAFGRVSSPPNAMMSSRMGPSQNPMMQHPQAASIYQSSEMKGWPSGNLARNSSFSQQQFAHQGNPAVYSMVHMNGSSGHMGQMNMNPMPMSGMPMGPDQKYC
Sequence of Nuclear receptor coactivator 2 (Homo sapiens) (Q15596 whole entry, looked up, the tested form may be a part): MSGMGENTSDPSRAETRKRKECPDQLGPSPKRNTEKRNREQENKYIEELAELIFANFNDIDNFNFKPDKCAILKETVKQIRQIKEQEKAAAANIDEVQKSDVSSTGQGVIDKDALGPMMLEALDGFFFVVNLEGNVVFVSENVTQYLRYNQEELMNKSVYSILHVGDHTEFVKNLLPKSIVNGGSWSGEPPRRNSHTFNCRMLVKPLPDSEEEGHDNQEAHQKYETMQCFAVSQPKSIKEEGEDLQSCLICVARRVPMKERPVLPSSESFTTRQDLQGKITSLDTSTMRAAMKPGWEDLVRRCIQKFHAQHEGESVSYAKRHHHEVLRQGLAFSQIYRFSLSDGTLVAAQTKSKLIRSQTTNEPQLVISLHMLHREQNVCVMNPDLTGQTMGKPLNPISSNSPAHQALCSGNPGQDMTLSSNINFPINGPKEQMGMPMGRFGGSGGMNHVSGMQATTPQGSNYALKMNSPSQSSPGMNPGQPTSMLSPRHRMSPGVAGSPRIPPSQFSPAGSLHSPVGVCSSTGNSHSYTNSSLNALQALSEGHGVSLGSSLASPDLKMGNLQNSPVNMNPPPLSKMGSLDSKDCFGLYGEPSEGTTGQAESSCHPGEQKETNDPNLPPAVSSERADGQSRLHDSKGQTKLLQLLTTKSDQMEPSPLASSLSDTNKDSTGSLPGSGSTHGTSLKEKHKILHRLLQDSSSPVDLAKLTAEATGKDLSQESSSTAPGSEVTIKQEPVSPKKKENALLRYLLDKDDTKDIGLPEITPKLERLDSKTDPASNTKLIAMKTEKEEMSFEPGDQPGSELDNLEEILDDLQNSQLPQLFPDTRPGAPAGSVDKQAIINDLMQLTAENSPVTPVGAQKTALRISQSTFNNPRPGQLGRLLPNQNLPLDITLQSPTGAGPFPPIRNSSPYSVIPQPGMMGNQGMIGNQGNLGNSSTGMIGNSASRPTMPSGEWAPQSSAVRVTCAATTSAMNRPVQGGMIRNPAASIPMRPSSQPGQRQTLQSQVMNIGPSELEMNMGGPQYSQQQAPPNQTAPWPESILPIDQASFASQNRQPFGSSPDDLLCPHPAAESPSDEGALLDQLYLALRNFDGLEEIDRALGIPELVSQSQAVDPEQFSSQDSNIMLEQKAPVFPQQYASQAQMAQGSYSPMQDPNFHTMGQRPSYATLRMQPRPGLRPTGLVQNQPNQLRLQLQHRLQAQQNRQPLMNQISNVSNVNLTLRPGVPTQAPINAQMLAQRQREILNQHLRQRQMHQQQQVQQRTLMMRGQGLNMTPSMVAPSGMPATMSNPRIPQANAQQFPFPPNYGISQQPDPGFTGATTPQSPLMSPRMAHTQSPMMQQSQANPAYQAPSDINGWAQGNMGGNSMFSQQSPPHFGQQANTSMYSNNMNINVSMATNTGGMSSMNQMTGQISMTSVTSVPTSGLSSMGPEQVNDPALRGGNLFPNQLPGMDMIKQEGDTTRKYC

Usually inhibition stands for the change of the read-out against control, counted positive when it falls. For `Nc1ccc(C(=O)N/N=C\c2cc(N=Nc3cccc4ccccc34)ccc2O)cc1`, the inhibition in assay [1] is 15.1%; in assay [2], 15.1%; in [3], 17.7%; in assay [4], 14.5%; in [5] it was 31.8% (active).
Take `CCN1/C(=C/C=C/c2oc3ccc(-c4ccccc4)cc3[n+]2CC)Oc2ccc(-c3ccccc3)cc21`: the inhibition in [1] was -81.5%; in assay [2] it was 98.3% (active); in assay [3], 95.4% (active); in [4], 71.9% (active); in assay [5] it was 94.2% (active); in assay [6] it was 92.2% (active). Besides, the inhibition in assay [7] is 110% (active); in assay [8], 97.2% (active); in [9], 96.4% (active).
As to `O=C1c2c(O)cccc2Cc2cccc(O)c21`, the inhibition in assay [1] is 23.4%.
As for `Brc1ccc(N/N=C(/N=Nc2nn[nH]n2)c2ccccc2)cc1`, the inhibition in assay [1] is 57.1% (active); in [2], 83.2% (active); in assay [3] it was 80.2% (active).
On to `COc1cc(/C=N/Nc2nc3ccccc3s2)ccc1O`, for which the inhibition in assay [1] is 57.7% (active). Further, the activation in [10] is 1.25%; in assay [11] it was 12.4% (active); in assay [12] it was 18.2% (active); in assay [13], 0.97%.
As for `CN1CCN(c2ccc(NC(=O)c3ccc(-c4ccc(Br)cc4)o3)cc2)CC1`, the inhibition in assay [1] was 37.4% (active); in assay [6], 0.51%; in assay [7] it was 52% (active); in [8] it was 50.9% (active); in assay [9] it was 13.1%.
For the molecule `O=C1OC(Nc2cc(Br)cc3cccnc23)c2ccccc21` (centres undefined), the inhibition was 6.18% in assay [1]; 16.4% in assay [6]; 25.9% in [7]; 31.6% in [8]; 13.6% in assay [9].
Consider `CC(=O)C1C(=O)c2c(cccc2[N+](=O)[O-])C1=Nc1ccc(S(N)(=O)=O)cc1` (centres undefined), for which the values for the inhibition in assay [1], in assay [14] and in [15] were 30.2% (active), -19.4% and 2.35%, respectively.
On to `O=[N+]([O-])c1cccc(-c2nc(-c3cccs3)c(-c3cccs3)[nH]2)c1`, for which the inhibition is 13% in assay [1]; 19.7% in assay [6]; 55% (active) in assay [7]; 42.7% (active) in [8]; -12.5% in [9].
Turning to `CCCOc1ccc(/C=N/NC(=S)Nc2ccccc2[N+](=O)[O-])c(O)c1`, the results for the inhibition in [1], in assay [14] and in assay [15] were 27.9% (active), 74.5% (active) and 84% (active), respectively.
For `CCc1ccc(S(=O)(=O)/N=C2\C=C(Nc3ccc(O)cc3)C(=O)c3ccccc32)cc1`, the inhibition in assay [1] was 36.8% (active); in [6], 90.1% (active); in [7] it was 105% (active); in assay [8], 96% (active); in [9] it was 94.3% (active).
Take `Cc1ccc(NC(=O)c2ccc(Nc3c([N+](=O)[O-])cc([N+](=O)[O-])cc3[N+](=O)[O-])cc2)cc1`: the inhibition was 30.6% (active) in assay [1]; 7.5% in [2]; 2.96% in assay [3]; 50% (active) in assay [14]; 27.1% in assay [15].
For `COc1ccc2c(c1)OC(O)(C(F)(F)C(F)F)CC2=O` (centres undefined), the inhibition in [16] was 5.88%.
Regarding `COc1cccc(/C=N/NC(=O)c2[nH]c(C)c(C(=O)N/N=C/c3cccc(OC)c3O)c2C)c1O`, the inhibition in [1] was -31.6%; in assay [6] it was 42.2% (active); in assay [7], 24.8%; in [8] it was 17.4%; in assay [9], 25.2%.
In the case of `CN(C)S(=O)(=O)c1cccc(NC(=S)N/N=C/c2cc(Br)ccc2O)c1`, the inhibition in [1] was 16.8%; in assay [2], 55.4% (active); in [3], 59.2% (active); in [14], -15.5%; in assay [15], 24.2%.
With `O=S(=O)(O)Oc1c[nH]c2ccccc12`, in assay [16], the inhibition is 51.2% (active).
For `COc1cccc(-c2nc(NC(C)C)c3ccccc3n2)c1O`, the inhibition in assay [1] was 23.6%; in [6] it was 21.2%; in assay [7] it was 46.5% (active); in assay [8] it was 57% (active); in [9], -1.3%.
Regarding `COC(=O)N1C(=O)[C@](c2ccccc2)(C2CCCC2)N1C(=O)OC`, the inhibition in [1] was 86.9% (active); in [14], -1.09%; in assay [15], -4.92%.
As to `Cc1cccc(-n2c3nc(=O)[nH]c(=O)c-3cc3cc([N+](=O)[O-])ccc32)c1`, the inhibition was 50.6% (active) in [1]; 20.4% in [6]; 42.1% (active) in assay [7]; 47.4% (active) in assay [8]; 27.6% in [9].
`O=[N+]([O-])c1ccc(-c2nc(-c3cccs3)c(-c3cccs3)[nH]2)cc1`: the inhibition in [1] was 21.5%; in assay [6] it was 15.5%; in assay [7], 59.5% (active); in assay [8] it was 50.8% (active); in [9], -8.61%.
Regarding `C(=N\Nc1nc2ccccc2[nH]1)/c1cccc2cccnc12`, the inhibition was 60.2% (active) in assay [1]; 44.8% (active) in assay [2]; 8.83% in assay [3]; 49.4% (active) in assay [6]; 74% (active) in assay [7]; 64.3% (active) in assay [8]. Further, in assay [9], the inhibition is 23.9%.
`CN(c1ccccc1)S(=O)(=O)c1ccc(NC(=O)c2nc(S(C)(=O)=O)ncc2Cl)cc1`: the inhibition in [1] is 24.2%; in assay [14], 94.3% (active); in assay [15], 77.3% (active).

(Values after PubChem BioAssay.)
